TEAD-YAP inh = TEAD-YAP interaction inhibition | HEK-TIYL cells, TEAD-Gal4/YAP UAS-luciferase luminescence | inhibition, % at 9.12 µM | 640,000 compounds, 1.4% hits | AID 1259422; in the data active = inhibition above about 32%
MITF primary = blocks human microphthalmia-associated transcription factor. AID 1259374. 650,000 compounds, 0.91% hits. AlphaScreen MITF homodimerization, bead proximity signal. inhibition, % at 2.6 µM. O75030; in the data active = inhibition above about 50%
FBW7 activator = human FBW7 E3 ligase activation, primary screen. AlphaScreen FBW7–phospho-cyclin E peptide binding, activator screen. normalized activity (activation), % at 26.1 µM. 650,000 compounds, 0.13% hits; in the data active = normalized activity above about 1.9%;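 also: purified mutant Fbw7 with reduced substrate affinity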
GPR151 activ = human GPR151 activation; Q8TDV0; PathHunter beta-arrestin GPR151 cells, luminescence; activation, % at 11.2 µM; 650,000 compounds, 1% hits; AID 1508602; in the data active = activation above about 4.9%
Target sequence (Q8TDV0 whole entry, looked up): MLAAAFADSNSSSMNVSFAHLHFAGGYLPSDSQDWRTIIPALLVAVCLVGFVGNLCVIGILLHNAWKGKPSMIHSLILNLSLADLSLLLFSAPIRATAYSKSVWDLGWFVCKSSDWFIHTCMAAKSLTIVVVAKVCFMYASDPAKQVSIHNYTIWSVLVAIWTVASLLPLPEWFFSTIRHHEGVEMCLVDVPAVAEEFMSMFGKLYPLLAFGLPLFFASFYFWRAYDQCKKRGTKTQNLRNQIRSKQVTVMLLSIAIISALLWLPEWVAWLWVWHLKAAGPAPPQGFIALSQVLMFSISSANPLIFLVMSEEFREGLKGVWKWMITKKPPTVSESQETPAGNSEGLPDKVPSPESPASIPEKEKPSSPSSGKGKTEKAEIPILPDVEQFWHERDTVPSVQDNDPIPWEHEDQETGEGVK
Each line names hits and unclear results; the compound was inactive in the other large screens. A selection: hits, their analogues and other compounds. The true share with any hit is near 3.4%.

Fc1cc(-c2nc(Nc3cccc(Cn4cncn4)c3)ncc2F)cc(N2CCOCC2)c1	TEAD-YAP inh 88
Cc1nc(NCCNC(=O)Nc2ccccc2)c2c3c(sc2n1)CCCC3	none
Cc1cc(NC(=O)CSc2nc3ccccc3c(=O)n2CCCN2CCC(C)CC2)n[nH]1	TEAD-YAP inh 85
CC(=O)Nc1ccc2nc(SCC(=O)NCc3ccccc3)sc2c1	TEAD-YAP inh 38.5
Cc1sc(NC(=S)NC(=O)CCc2ccccc2)c(C(N)=O)c1C	TEAD-YAP inh 50
COc1ccccc1Nc1nc(-c2ccccn2)cs1	none
Oc1ccc(CCNc2ccnc(Nc3cnccn3)n2)cc1	none
O=C(Nc1nnc(C23CC4CC(CC(C4)C2)C3)s1)c1ccccc1	TEAD-YAP inh 42
CC(=O)N1CCSc2cc(S(=O)(=O)Nc3cc(F)ccc3F)ccc21	none
Cc1ccccc1OCc1nc2ccc(-c3cn[nH]c3C)cc2c(=O)[nH]1	TEAD-YAP inh 48.0
CNC(=O)C(=O)NCC1OCCCN1S(=O)(=O)c1ccc(OC)c(OC)c1 (configuration not stated)	none
CC1Cc2ccccc2N1C(=O)CSc1nnc(Cc2cccs2)n1C (configuration not stated)	TEAD-YAP inh 47
CCc1ccc2nc(SCC(=O)OC)c(C#N)cc2c1	none
CSc1nc(Nc2ccnc(Nc3ccc(N4CCOCC4)cc3)c2)c(C(N)=O)s1	TEAD-YAP inh 41
O=C(Oc1ccc(OC(=O)c2ccccc2)cc1)c1ccccc1	none
Fc1ccccc1N1CCN(CC2CC3C=CC2C3)CC1 (configuration not stated)	none
COc1ccc2c(c1)CC(=O)NC21CCN(CCOc2ccc(F)cc2)CC1	none
COc1ccc2cc3c(N)nn(C(=O)c4ccc(Br)o4)c3nc2c1	TEAD-YAP inh 43
C/C(=N\NC(N)=S)c1ccc(Cl)cc1Cl	TEAD-YAP inh 34
COc1ccc(N=Cc2sc3ccccc3c2O)cc1	TEAD-YAP inh 85
COc1cc(Nc2nc(Nc3nc4ccccc4n3C)ncc2C)cc(OC)c1OC	none
Cc1ccc(NC(=O)CCCC(=O)OCC(=O)c2ccc(C)c([N+](=O)[O-])c2)cc1	none
COc1ccccc1-n1c(=O)[nH]c2c(C(N)=O)nc(C)nc21	none
Cc1ccc(C#N)c(SCc2nnc(-c3ccc(Cl)cc3)o2)n1	TEAD-YAP inh 68
CCCc1ccc(OCC(=O)Nc2nccs2)cc1	TEAD-YAP inh 81
O=C(NCc1nnc(SCc2ccccc2Cl)o1)c1ccccc1	none
O=C(CN1CC(=O)N2CCCC2C1=O)NCc1ccccc1 (configuration not stated)	none
Nc1ccnc(NCc2ccccc2)c1	TEAD-YAP inh 32
Cn1c(=O)[nH]c(=O)c2c1nc(N1CCCCC1)n2CC(O)COc1cccc2ccccc12 (configuration not stated)	none
COc1ccc(C(=O)/C=C(\C)Nc2ccccc2OC)cc1	none
COCCOC(=O)C1=C(C)NC2=C(C(=O)CC(c3cccs3)C2)C1c1ccccc1F (configuration not stated)	none
CCOc1cc(CN)cc(Br)c1OCC	none
O=C(O)c1cc(-c2ccc(O)c(O)c2)nc2n[nH]c(-c3ccc(F)cc3)c12	none
O=c1oc(/C=C/c2ccccc2)nc2scc(-c3cccs3)c12	none
Cn1cc(-c2ccnc(NC(=O)Cc3ccc4c(c3)OCO4)c2)cn1	TEAD-YAP inh 34
CC(C)OCCNC(=O)c1cc(COc2ccc3ncccc3c2)on1	none
N#C/C(=C/c1ccc(O)cc1)c1ccc(C#N)cc1	TEAD-YAP inh 44.8
COC(=O)C12CC3C(C1C(C)=NN2C(C)=O)C3(C)C (configuration not stated)	none
Cc1ccc(Nc2cc(C)nn2-c2nc(C)cc(=O)[nH]2)cc1	TEAD-YAP inh 58
CC(C)(C)c1nnc(N/N=C/c2cc(Br)ccc2O)n(N)c1=O	TEAD-YAP inh 75.0, MITF primary 62.6
